Hits are enriched below; roughly 3% of the tested compounds scored in any of these assays.
ClpP mod – qHTS Assay for Activators of ClpP. purified B. subtilis ClpP, FRET peptide cleavage, 20 min. Potency, µM (top dose mostly 57.5 µM). actives 1.9% (n = 340,000). ATP-dependent Clp protease proteolytic subunit (Bacillus subtilis (strain 168)), P80244; active = well fitted falling curve with a large enough effect; inconclusive = small, poorly fitted or top-dose-only effect; inactive = no such curve, though single readings can be large or run the other way; note: the source files actives as falling curves though it sought activators and does not explain the sign; nearly all actives have a fitted effect of over 65% in size
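Purified B. subtilis ClpP, 10 microg/mL final in Tris/HCl pH8 with KCl, BSA, glycerol and Tween-20, cleaved an Abz/nitrotyrosine-quenched decapeptide. Fluorescence (ex 320, em 430) was read at 0 and 20 min at room temperature. Delta was normalized to 5.8 microM ADEP and DMSO/no-enzyme controls.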
KCNH2 3.1 block – inhibitors of human KCNH2 3.1 potassium channel isoform; activity change, % (tested at about 1.8 µM); U2OS KCNH2 3.1, thallium flux FluxOr; hits give low values; actives 0.95% (n = 340,000); AID 720553;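 active = maximum activity change below -70%; inconclusive = maximum activity change from -70% to -50%; inactive = maximum activity change above -50%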;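 note: thallium influx rate constant from kinetic fluorescence after stimulation buffer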
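Virally transduced U2OS (3.1 isoform, 4 h infection in dark at RT) → overnight 37 C → FluxOr + Red40 in HBSS/HEPES, 45 min → stimulation buffer, 2 min kinetic read → rate constant vs DMSO controls.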
KCNH2 WT inh – inhibitors of human wildtype KCNH2 potassium channel | actives 0.37% (n = 340,000) | AID 720551 | U2OS, BacMam KCNH2, thallium flux FluxOr; hits give low values | Q12809 | activity change, % at 1.84 µM;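 active = maximum activity change below -70%; inconclusive = maximum activity change between -70% and -50%; inactive = maximum activity change above -50%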
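U2OS cells were transduced with wild-type KCNH2 virus (2.03 x 10^8 / mL) for 4 h at room temperature, then cultured overnight at 37 C. Thallium flux was read with FluxOr dye. Rate constants were normalized to DMSO controls.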
Chronic BCR inh – inhibitors of chronic active B-cell receptor signaling; ABC-DLBCL IkBa-CBG/CBR reporter, luminescence ratio, 4 h; Potency, µM (series often up to 46.1 µM), actives largely listed as inhibitors; actives 0.05% (n = 340,000); AID 493014; active = well fitted inhibition curve with a large enough effect in the signal ratio, with a control signal flat, not every such curve was filed as active; inconclusive = small, poorly fitted or top-dose-only effect, or effect the other way, or a change in a side signal; the % refers to the signal ratio
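Cell line TMD8 (human ABC DLBCL), stably expressing tet-inducible CBG68-IkBa fusion and CBR; IMDM/0.5% FBS; cpd up to 46 uM; dox induction, 4 h, 37C/5% CO2; dual luminescence; green/red ratio; MG132 control.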
ALOX12 inh – inhibitors of human 12S-lipoxygenase ALOX12 | P18054 | purified 12hLO, xylenol orange hydroperoxide absorbance | Potency, µM (doses to about 108 µM), actives largely listed as inhibitors | actives 1.1% (n = 580,000); active = well fitted inhibition curve with a large enough effect; inconclusive = small, poorly fitted or top-dose-only effect, or another doubt; inactive = no such curve, though single readings can be large or run the other way
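Hydroperoxide product was detected by ferrous iron/xylenol orange as the 573 to 405 nm absorbance ratio. Arachidonic acid at 40 uM (final) was turned over for 30 min at room temperature by 150 nM human 12hLO, pH 7.0 Hepes buffer, after 15 min compound preincubation.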
LDHA inh – inhibitors of human lactate dehydrogenase A; P00338; purified LDHA, NADH/diaphorase-resazurin fluorescence; hits give low values; activity change, % (values are at about 110 or 230 µM); actives 0.15% (n = 480,000); AID 1347041; in the data active = activity change below about -30%; inconclusive = mostly about -25% to -30%
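Enzyme activity of human lactate dehydrogenase 5 (2 nM; 0.06 mM NADH, 0.2 mM pyruvate, 5 min, RT) is measured via a resazurin/diaphorase fluorescence readout of residual NADH.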
Hits are given with their value; – = inactive; ? = inconclusive; · = no result shown.

SMILES	ClpP mod	KCNH2 3.1 block	KCNH2 WT inh	Chronic BCR inh	ALOX12 inh	LDHA inh
CCn1c(CNC(=O)c2ccccc2Br)nnc1SCC(=O)Nc1nncs1	14µM	–	–	–	–	–
COc1ccc2c(c1)-c1nc(NC(=O)c3ccccc3F)sc1CC2	35µM	·	·	·	?	–
COc1cccc(CN2CCC(C(=O)Nc3ccc(-c4cccc(C)c4)cc3)CC2)c1O	–	-95	–	–	?	–
Cc1ccc(S(=O)(=O)/N=C(/NC(=S)Nc2ccccc2)c2ccccc2)cc1	–	–	–	?	?	–
COc1cc2c(cc1NC(=O)COC(=O)[C@@H](NC(=O)c1ccccc1F)C(C)C)oc1ccccc12	5.6µM	–	–	–	–	–
Cc1cccc(C(=O)Nc2c(NCC3CCCCC3)c3ccccc3oc2=O)c1	·	·	·	·	?	–
CC(C)Nc1nc(Cl)nc(NCCOc2ccccc2)n1	·	–	–	–	–	–
COC(=O)c1ccccc1NC(=O)NCc1cccnc1	28µM	–	–	–	–	–
Cc1ccc(-c2nc(C#N)c(NCc3ccco3)o2)cc1	20µM	–	–	–	?	–
Cc1c2cnn(CC(=O)NCc3ccc(F)cc3)c(=O)c2c(C)n1Cc1ccccc1F	–	·	·	·	–	–
CCc1ccccc1NC(=O)CCn1ccn2nc3c(c2c1=O)CCCC3	·	·	·	·	–	·
CCC(=O)NC(Cc1ccccc1)c1ccc2c(c1)OCCCO2 (centres undefined)	22µM	–	–	?	–	–
Cn1nc(-c2ccc(OCC(=O)N3CCOCC3)cc2)c2ccccc2c1=O	·	·	·	·	–	-31
CNC(=O)/C=C1\NC(C)(C)Cc2c1ccc1ccccc21	–	–	–	–	?	–
Cc1n[nH]c(C)c1C(N)C(=O)N(C)Cc1ccnc2ccccc12 (centres undefined)	·	·	·	·	–	·
COc1ccc(C)cc1N(C(=O)COc1ccccc1)c1nc2ccccc2s1	10µM	-74	?	–	–	–
COC(=O)c1sccc1NC(=O)c1c(-c2ccccc2)noc1C	–	-73.6	–	?	–	–
Cc1[nH]nc2c1C(c1ccc(F)cc1)C1=C(CC(C)(C)CC1=O)N2 (centres undefined)	25µM	–	–	–	–	–
CC(=O)NCCc1nc2ccccc2n1Cc1cccc(C)c1	·	–	–	–	–	–
COC(=O)c1ccccc1NC(=O)NCc1ccco1	28µM	–	–	?	–	–
Oc1cccc(C(O)CNC/C=C/c2ccccc2)c1 (centres undefined)	·	·	·	·	?	–
COc1ccc(NS(=O)(=O)c2ccc(S(=O)(=O)N3CCCC3)cc2)cc1	–	–	–	–	–	–
Cc1ccc(NS(=O)(=O)c2cc(C(=O)N3CCc4ccccc4C3)ccc2Cl)cc1	–	–	-260.6	–	–	–
O=C1CC(N2CCC(O)CC2)C(=O)N1c1ccc(Br)cc1 (centres undefined)	–	–	–	–	?	–
COc1nccnc1NS(=O)(=O)c1ccc(NC(=S)NC(=O)c2ccc(F)cc2)cc1	–	–	–	–	35µM	–
SMILES	ClpP mod	KCNH2 3.1 block	KCNH2 WT inh	Chronic BCR inh	ALOX12 inh	LDHA inh
O=C(NC1CCCCCCC1)c1nn(Cc2ccccc2)c(=O)c2ccccc12	·	·	·	·	–	–
COC(=O)N/N=C/c1cn(Cc2ccc(F)cc2)c2ccccc12	–	–	–	–	–	–
O=[N+]([O-])c1ccc(/C=N/Nc2ccc3ccccc3c2)o1	–	–	–	?	10µM	–
CCOc1ccc2c(c1)cc(C(=O)Nc1ccccc1OC)n2C	·	·	·	·	–	–
CCCCCCNc1nc2c(c(=O)n(C)c(=O)n2C)n1CCC	·	·	·	·	–	–
Cc1c(CCC(C)C)c(=O)n2c([nH]c3ccccc32)c1C#N	3.16µM	–	–	?	·	–
CC(C)(C)C(=O)/C=c1/[nH]c(=O)/c(=C/c2ccc(O)c(Cl)c2)s1	·	·	·	·	–	–
Cc1ccc(-c2c[nH]c(=S)n2-c2ccccc2F)cc1	·	–	–	–	35.5µM	–
Cc1ccc(-c2csc(NC(=O)COC(=O)c3ccc(F)cc3Cl)n2)cc1	·	·	·	·	–	–
CC1=C([N+](=O)[O-])C(c2ccc(O)c(O)c2)NC(=O)N1 (centres undefined)	–	–	–	–	28µM	–
COC(=O)CNC(=O)c1cccc(C)c1	·	·	·	·	–	–
Cc1ccc(C)c(S(=O)(=O)N2[C@@H]3CC[C@H]2CC(NC(=O)c2ccc(F)cc2)C3)c1 (some centres undefined)	·	·	·	·	–	·
O=C([C@@H]1C[C@@H](c2ccc(F)cc2)N(Cc2ccccc2)C1)N1CCN(c2ccccn2)CC1	·	·	·	·	–	·
O=C1NC(=S)S/C1=C\c1ccc(SCc2ccccc2)o1	–	–	–	?	13µM	–
CCc1[nH]c(=O)c(C#N)c2c1CSC(C)(C)C2	?	–	–	–	–	–
Cc1cc2ccccn2c1C(=S)NC(=O)c1ccccc1	–	–	–	–	22µM	–
CCc1nc2c(OCc3ccc(Cl)cc3)cccn2c1N(C=O)Cc1ccccc1	–	·	·	·	?	–
COCCNC(=O)Cn1cc(C(=S)N2CCCCC2)c2ccccc21	·	–	–	–	–	–
Nc1sc(-c2ccccc2)cc1C(=O)NCCc1ccc(Cl)cc1	–	·	·	·	40µM	–
NC(=O)CSc1oc(-c2ccco2)nc1S(=O)(=O)c1ccc(Cl)cc1	–	–	–	–	28µM	–
CC(OC(=O)c1cc(-c2ccco2)nc2ccccc12)C(=O)NC(=O)NC(C)(C)C (centres undefined)	·	·	·	·	8.9µM	–
COc1ccc(CN(C)CC(=O)N(C)c2ccccc2C(=O)NCc2ccco2)cc1	·	·	·	·	–	–
O=C(CSCc1ccc(Br)cc1)NCCc1ccccc1	–	–	–	–	–	–
COc1ccc(S(=O)(=O)N2CCOCC2)cc1NC(=O)CSc1ccccc1	–	–	–	–	–	–
CC(C)C[C@H]1CNC(=S)N1CC1CCN(CC2CCCC2)CC1	–	–	–	·	–	–
Cc1ccc(C=C2C(=O)c3ccccc3C2=O)o1	–	-83	–	–	–	–
CC(C)(C)NNC(=S)Nc1cccc(C(F)(F)F)c1	·	–	–	7.9µM	–	–
CC(CCc1ccccc1)NC(=O)c1cc2c(Cl)nc3ccccc3c2s1 (centres undefined)	·	·	·	·	?	–
Cc1cccc(N2CCN(C(=O)c3ccc(NC(=O)CC4SC(N5CCCC5)=NC4=O)cc3)CC2)c1C (centres undefined)	–	–	–	–	–	–
CC(=O)NC(Cc1ccccc1)C(=O)N1CCN(C(=O)c2cccs2)CC1 (centres undefined)	–	-94.5	–	–	–	–

Compound activity from PubChem BioAssay.
